Data on 38 compounds can be found in PubChem BioAssay (NCATS).

Records with an inconclusive call do not appear. A number with no mark means an inactive call. Active and inactive are the calls of the source. Calls come from the whole dose curve; as a rule, active = well fitted inhibition curve with a large enough effect; inconclusive = small, poorly fitted or top-dose-only effect; inactive = no such curve, though single readings can be large or run the other way.

Test [1] deals with Zika virus NS2B-NS3 protease (unlinked complex). In words: Primary screen GU Rhodamine qHTS for Zika virus inhibitors: Unlinked NS2B-NS3 protease assay (AID 1347159). Note: nearly all actives have a fitted effect of over 60% in size. In outline:
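Percent inhibition came from the 15-min rise in Rhodamine110 fluorescence (1.5 microM substrate, ~15% conversion), normalized to no-inhibitor and no-enzyme wells and Hill-fitted. Unlinked protease, 25 nM, pH 8.0 Tris buffer; compounds up to 114 microM, 15-min preincubation.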
(In qHTS, concentration-response curves come from the screen itself.)

Test [2] deals with Zika virus NS2B-NS3 protease (linked construct). In words: Primary screen NINDS Rhodamine qHTS for Zika virus inhibitors (AID 1347160). Note: nearly all actives have a fitted effect of over 55% in size. In short, it runs like this: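 Rhodamine110-peptide cleavage (1.5 µM substrate) by 25 nM linked NS2B-NS3 enzyme at pH 8.0 (Tris, Tween 20), after 15 min RT preincubation with compounds; 15-min fluorescence change normalized to controls and Hill-fitted.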
Potency is the fitted concentration of half-maximal effect.

On to `C=CC(=O)N1CC(N2CCN(C(=O)CNc3cc(C4CC4)c(Cl)cc3O)CC2)C1`, for which the Potency entry in test [1] and in test [2] was “inactive” throughout.
With `COc1nc2ccc(Br)cc2cc1[C@@H](c1ccccc1)[C@@](O)(CCN(C)C)c1cccc2ccccc12`, the Potency entry in test [1] and in test [2] was “inactive” throughout.
For the compound `CN(C)C(=O)NC1(c2ccccc2)CCN(CCC[C@]2(c3ccc(Cl)c(Cl)c3)CCCN(C(=O)c3ccccc3)C2)CC1`, the Potency entry in test [1] and in test [2] was “inactive” each time.
For the compound `Cc1[nH]c(/C=C2\C(=O)Nc3cc(-c4ccccc4)ccc32)c(C)c1CCC(=O)O`, the Potency in test [1] was 1.78 µM (active); in test [2] it was 2.24 µM (active).
On to `O=C(NCCCc1ccccc1)C1CCC(CNS(=O)(=O)c2cccc3nsnc23)CC1` (stereo unspecified), for which the Potency result in test [1] and in test [2] was “inactive” each time.
`C=CC1(C)CC(O)C(C(=C)C(=O)OC)C(O)C1C(=C)CO` (stereo unspecified): the Potency entry in test [1] and in test [2] was “inactive” each time.
Take `O=C(Nc1ccccc1C(=O)Nc1ccc(CCO)cc1)c1ccc([N+](=O)[O-])cc1`: the Potency result in test [1] and in test [2] was “inactive” throughout.
Consider `COc1cc2c(Nc3cc(F)c(Cl)c(Cl)c3)ncnc2cc1OCC1CCCN(C)CCC1`, for which the Potency entry in test [1] and in test [2] was “inactive” in each case.
Take `Cc1ccc(N2CCN(CCC3NC(=O)c4ccccc43)CC2)cc1C` (stereo unspecified): the Potency entry in test [1] and in test [2] was “inactive” each time.
Take `Nc1nc(OCc2cc(Br)cs2)c2[nH]cnc2n1`: the Potency result in test [1] and in test [2] was “inactive” each time.
With `CCC1C(=O)N(C)c2cnc(Nc3ccc(C(=O)NC4CCN(C)CC4)cc3OC)nc2N1C1CCCC1` (stereo unspecified), the Potency result in test [1] and in test [2] was “inactive” throughout.
Turning to `C=C1CC[C@@H]2[C@](C)(CO)[C@H](O)CC[C@@]2(C)[C@@H]1CC(O)C1=CCOC1=O` (stereo partly specified), the Potency result in test [1] and in test [2] was “inactive” throughout.
Take `CCOC(=O)N1CCC(CN(Cc2ccc(Cl)cc2)Cc2ccc([N+](=O)[O-])s2)C1` (stereo unspecified): the Potency entry in test [1] and in test [2] was “inactive” throughout.
Regarding `CCC(C)CNCC(=O)N1CCC2SC=CC2C1COc1cccc(C)c1` (stereo unspecified), the Potency entry in test [1] and in test [2] was “inactive” each time.
On to `Cn1c(CO)c(-c2ccccc2)c2cc([N+](=O)[O-])ccc21`, for which the Potency entry in test [1] and in test [2] was “inactive” in each case.
`Cn1ncc2cc(-c3cnc(N)c(Cl)c3N3CCC4(CCNC4=O)CC3)ccc21`: the Potency result in test [1] and in test [2] was “inactive” throughout.
With `C=C1C(=O)O[C@@H]2/C=C(\CO)CC/C=C(/C=O)C[C@@H](O)[C@@H]12`, the Potency entry in test [1] and in test [2] was “inactive” throughout.
Turning to `COC(=O)C1=CO[C@@H](O[C@@H]2O[C@H](CO)[C@@H](O)[C@H](O)[C@H]2O)[C@H]2[C@@H]1C=C[C@]21C=C([C@H](C)OC(=O)/C=C/c2ccc(O)cc2)C(=O)O1`, the Potency result in test [1] and in test [2] was “inactive” each time.
Take `Fc1ccc(CN2CCC(Nc3ccc(C(F)(F)F)nn3)CC2)cc1F`: the Potency entry in test [1] and in test [2] was “inactive” each time.
For the compound `COc1ccc(CCN(C)CCCOc2nsc(-c3ccccc3)n2)cc1OC`, the Potency entry in test [1] and in test [2] was “inactive” each time.
As to `COc1ccc(CNc2nc(N(CCO)CCO)nc3c2ncn3C(C)C)cc1`, the Potency entry in test [1] and in test [2] was “inactive” each time.
Consider `O=C(c1ccc(F)cc1)N1CCCC(c2nc(-c3ccc(F)cc3)no2)C1` (stereo unspecified), for which the Potency result in test [1] and in test [2] was “inactive” throughout.
Turning to `COc1ccc(Oc2c(Cl)cnn(-c3cc(C)cc(C)c3)c2=O)cc1`, the Potency result in test [1] and in test [2] was “inactive” each time.
For `C#CCNCc1cc2cc(OCc3ccccc3)ccc2[nH]1`, the Potency result in test [1] and in test [2] was “inactive” each time.
Regarding `c1cc(NCCc2c[nH]c3ccccc23)cc(Nc2ccncc2)c1`, the Potency result in test [1] and in test [2] was “inactive” in each case.
For `C[C@@H]1CCCN1CCc1cc2cc(-c3ccc(C#N)cc3)ccc2o1`, the Potency result in test [1] and in test [2] was “inactive” each time.
As to `Cn1ncnc1[C@H]1c2n[nH]c(=O)c3cc(F)cc(c23)N[C@@H]1c1ccc(F)cc1`, the Potency result in test [1] and in test [2] was “inactive” each time.
On to `COc1ccc(NC(=O)c2ccc(C(=N)N(C)C)cc2)c(C(=O)Nc2ccc(Cl)cn2)c1`, for which the Potency entry in test [1] and in test [2] was “inactive” in each case.
On to `COc1ccc(C2(N(C)C(=O)c3ccc(NC(=O)c4ccco4)cc3)CCOCC2)cc1`, for which the Potency result in test [1] and in test [2] was “inactive” throughout.
As to `CC(=O)O[C@@H]1[C@@H](OC(C)=O)[C@H](C)O[C@@H](O[C@H]2[C@@H]3C=CO[C@@H](O[C@@H]4O[C@H](CO)[C@@H](O)[C@H](O)[C@H]4O)[C@@H]3[C@@]3(CO)O[C@@H]23)[C@@H]1OC(=O)/C=C/c1ccccc1`, the Potency result in test [1] and in test [2] was “inactive” each time.
For `C=C1C(=O)O[C@@H]2[C@H]1CC[C@H](C)C(CCC(=O)O)C2(C)O` (stereo partly specified), the Potency entry in test [1] and in test [2] was “inactive” in each case.
Turning to `CCO[C@H]1CN(C2CCC(O)(c3ccc4c(c3)OCO4)CC2)C[C@@H]1NC(=O)CNC(=O)c1cccc(C(F)(F)F)c1` (stereo partly specified), the Potency result in test [1] and in test [2] was “inactive” in each case.
Take `CCOC(=O)c1csc(Nc2ccc(Cl)cc2)n1`: the Potency entry in test [1] and in test [2] was “inactive” throughout.
With `Cn1cc(-c2cnn3c(N)c(Br)c(C4CCCNC4)nc23)cn1` (stereo unspecified), the Potency result in test [1] and in test [2] was “inactive” throughout.
For `O=C(Nc1ccccc1Cl)c1cnc2ccc(C3CCNCC3)cn12`, the Potency result in test [1] and in test [2] was “inactive” throughout.
In the case of `COc1cc(C#N)ccc1S(=O)(=O)Nc1ccc2c(c1)cc(C)c(=O)n2C`, the Potency entry in test [1] and in test [2] was “inactive” in each case.
Turning to `O=C(NCCN1CCOCC1)c1cc2c(Oc3ccc(NC(=O)C4(C(=O)Nc5ccc(F)cc5)CC4)cc3)ccnc2[nH]1`, the Potency entry in test [1] and in test [2] was “inactive” each time.
In the case of `CN(C)C(=O)C(=O)c1cn(C)c2cc(Cl)c(C(=O)N3CCC(Cc4ccc(F)cc4)CC3)cc12`, the Potency entry in test [1] and in test [2] was “inactive” throughout.
